Experimental data as given in PubChem BioAssay AID624300 (Southern Research Specialized Biocontainment Screening …, 2012).
Among all 2,400 compounds or so, about 360 (15%) were called active.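 How the source made its calls: active means viability falls under 70% at one or more tested concentrations, taken as toxicity; inactive means viability stays over 70% at every dose.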 A selection follows. Results with a measured potency or affinity are listed apart.

Assay: HeLa cell cytotoxicity, dose response, cytotoxicity control for MgcRacGAP inhibitor project (AID 624300)
Conditions: CellTiter-Glo luminescence, 24 h; series mostly up to 100 µM

Structure (SMILES) | outcome
CN=c1scc(C)n1/N=C/c1cc(Br)c(O)c(OC)c1 | inactive
CN(C)/C=C/c1oc2ccc(O)cc2c1[N+](=O)[O-] | inactive
Cc1cc(O)ccc1N/C=C1\CCCC1=O | inactive
O=c1oc2cc(O)ccc2c2oc3cc(O)ccc3c12 | inactive
CC(C)COc1ccc(N)cc1OCC(C)C | inactive
Nc1cc2c([N+](=O)[O-])cccc2o1 | inactive
COc1cc(Sc2ccc(C)cc2)c(OC)cc1N | inactive
COc1ccc(NCCC(O)c2ccc(Cl)cc2)cc1 (configuration not stated) | inactive
COc1ccc(NC2CCCN(C(=O)COc3ccc(C(C)=O)cc3)C2)cc1 (configuration not stated) | inactive
S=c1[nH]nc(-c2ccncc2)n1/N=C/c1ccccc1 | inactive
COc1ccc(N2CCN(C(=O)c3ccc(Br)o3)CC2)cc1 | inactive
O=[N+]([O-])c1ccc(C2CC(c3ccccc3)=Nc3ccccc3S2)cc1 (configuration not stated) | inactive
CCOC1=C/C(=C/c2c(N)n3nc(S(=O)(=O)CC)sc3nc2=O)C=CC1=O | inactive
COc1ccc(OC(=O)c2cc(S(=O)(=O)N3CCCC3)ccc2Cl)cc1 | inactive
O=C(Cn1c(C(=O)NCC2CCCO2)cc2sccc21)c1ccccc1 (configuration not stated) | inactive
CCOc1cc(/C=N\NC(=O)CC(=O)NCCc2ccccc2)ccc1O | inactive
CS(=O)(=O)c1ccc2c(c1)sc1nc(=O)c(/C=C3/C=CC(=O)C(O)=C3)c(N)n12 | inactive
O=C(NCCNCC(O)COc1ccc(O)cc1)N1CCOCC1 (configuration not stated) | inactive
COc1ccc(NCC(O)COc2ccc(C(C)(C)C)cc2)cc1 (configuration not stated) | inactive

Structure (SMILES) | outcome
CCCCN(C)C(=O)C1CCN(Cc2ccc(OCc3ccccc3)cc2)CC1 | inactive
C#CCOc1ccccc1CNC1CCN(Cc2ccccc2)CC1 | inactive
O=C(Cc1coc2cc(O)ccc12)NNC(=O)c1ccc(Br)s1 | inactive
CCc1ccc(CNc2ccc(N3CCN(C(C)=O)CC3)cc2)cc1 | inactive
COc1cc(N=Nc2ccc(C)cc2S(N)(=O)=O)c(C)cc1N | inactive
COc1cc(/C=N/NC(=O)CCNC(=O)c2ccccc2Cl)ccc1O | inactive
COc1cc(/C=C/C(=O)OCC(=O)Nc2ccc3c(c2)OCCO3)ccc1O | inactive
CN(c1ccc(O)cc1)c1nc(-c2cccnc2)cs1 | inactive
Oc1ccc(-c2csc(NCc3ccco3)n2)cc1 | inactive
COc1ccc(N)cc1NC(=O)CN1CCOCC1 | inactive
CC/C(=N\O)c1ccc(O)c(OC)c1 | inactive
CC(C(=O)N(C)Cc1ccccc1)N1CCN(C/C=C/c2ccccc2)CC1 (configuration not stated) | inactive
COc1ccc(N2CCN(C(=O)CCCn3c(=O)c4cccn4c4cccnc43)CC2)cc1 | inactive
COc1cccc(CN2CCN(Cc3cc(OC)c(OC)c(OC)c3)CC2)c1OC | inactive
Nc1c(Cl)ncnc1N/N=C/c1ccc(O)cc1 | inactive
Oc1ccc(/C=N/Nc2nccnc2Cl)c(O)c1 | inactive
CCOc1cc(/C=N/Nc2ncnc(Cl)c2N)ccc1O | inactive
COc1cc(/C(C)=N/NC(=O)C(O)(c2ccccc2)c2ccccc2)ccc1O | inactive
Cc1nc(C/C(=N\N)c2ccc(O)cc2O)cs1 | inactive

Structure (SMILES) | outcome
O=C1CC(SC(=S)C2CCCC2=O)C(=O)N1 (configuration not stated) | inactive
Cc1ccc(SCCN2CCN(Cc3ccccc3)CC2)cc1 | inactive
CC(CN1CCN(Cc2ccccc2)CC1)c1ccccc1 (configuration not stated) | inactive
CC(=O)c1c(Nc2ccc3c(c2)OCCO3)oc(C)cc1=O | inactive
CC(=O)N1CCN(c2ccc(N)cc2)CC1 | inactive
Oc1ccc(/C=N/n2cc(-c3ccccc3)[nH]c2=S)cc1 | inactive
Nc1ccc(C(=O)N/N=C/c2ccc(N3CCOCC3)s2)cc1 | inactive
CN(c1ccccc1)c1ccc(/C=N/N2CCOCC2)cc1 | inactive
Oc1ccc(-c2csc(Nc3ncccn3)n2)cc1 | inactive
Oc1ccc(-c2csc(Nc3cccnc3)n2)cc1 | inactive
C#CCOCCOCCOCCNc1nc(N2CCN(C(=O)[C@H](CCCCN)n3cc([C@@H](N)C(C)CC)nn3)CC2)nc(N2CCN(C(=O)[C@H](CCCCN)n3cc([C@@H](N)CC(C)C)nn3)CC2)n1 (some centres not stated) | inactive
Cc1ccc(N2CC(C(=O)Nc3ccc(N(C)C)cc3)CC2=O)cc1C (configuration not stated) | inactive
O=C(O)c1ccc(S(=O)(=O)c2ccc3c(c2)C(=O)N(NC(=O)c2cccnc2)C3=O)cc1 | inactive
Cc1cc(=O)oc2c(O)c(O)ccc12 | inactive
O=C(O)c1cccc2cccc(-c3c4ccc(=O)c(O)c-4oc4c(O)c(O)ccc34)c12 | inactive
CC(C(=O)NCC(=O)Nc1ccc(F)c(F)c1F)N1CCN(c2ccc(O)cc2)CC1 (configuration not stated) | inactive
Cc1cc(C(=O)c2cnc(/N=C/N(C)C)s2)cc(C)c1O | inactive
COc1cc(/C=N/NC(=O)C(=O)N2CCCC2)ccc1O | inactive
Oc1ccc(Br)cc1C=Nc1ccc2[nH]ncc2c1 | inactive
